Results filed as inconclusive are left out. A call without a number means that no potency is given here. Values without a mark were called inactive. Activity calls are given as the source filed them. Calls follow the shape of the dose curve; as a rule, active = well fitted curve in the direction sought with a large enough effect; inconclusive = small, poorly fitted or top-dose-only effect, or another doubt; inactive = no such curve, though single readings can be large; an effect the other way counts as inactive or inconclusive.
Assays:
[1] = biological target: Rap guanine nucleotide exchange factor 3 (Homo sapiens) (UniProt O95398); assay: Confirmatory qHTS for antagonist of cAMP-regulated guanine nucleotide exchange factor 3 (EPAC1) (AID 1645880); settings: EPAC1 Rap1B-BODIPY-GDP exchange, fluorescence; activity, negative = inhibition: at 115 µM (top of the series); also: nearly all actives have a fitted effect of over 55% in size; also: potency is read from the fitted curve at half-maximal effect
Chain of Rap guanine nucleotide exchange factor 3 (Homo sapiens) (O95398 whole entry, looked up): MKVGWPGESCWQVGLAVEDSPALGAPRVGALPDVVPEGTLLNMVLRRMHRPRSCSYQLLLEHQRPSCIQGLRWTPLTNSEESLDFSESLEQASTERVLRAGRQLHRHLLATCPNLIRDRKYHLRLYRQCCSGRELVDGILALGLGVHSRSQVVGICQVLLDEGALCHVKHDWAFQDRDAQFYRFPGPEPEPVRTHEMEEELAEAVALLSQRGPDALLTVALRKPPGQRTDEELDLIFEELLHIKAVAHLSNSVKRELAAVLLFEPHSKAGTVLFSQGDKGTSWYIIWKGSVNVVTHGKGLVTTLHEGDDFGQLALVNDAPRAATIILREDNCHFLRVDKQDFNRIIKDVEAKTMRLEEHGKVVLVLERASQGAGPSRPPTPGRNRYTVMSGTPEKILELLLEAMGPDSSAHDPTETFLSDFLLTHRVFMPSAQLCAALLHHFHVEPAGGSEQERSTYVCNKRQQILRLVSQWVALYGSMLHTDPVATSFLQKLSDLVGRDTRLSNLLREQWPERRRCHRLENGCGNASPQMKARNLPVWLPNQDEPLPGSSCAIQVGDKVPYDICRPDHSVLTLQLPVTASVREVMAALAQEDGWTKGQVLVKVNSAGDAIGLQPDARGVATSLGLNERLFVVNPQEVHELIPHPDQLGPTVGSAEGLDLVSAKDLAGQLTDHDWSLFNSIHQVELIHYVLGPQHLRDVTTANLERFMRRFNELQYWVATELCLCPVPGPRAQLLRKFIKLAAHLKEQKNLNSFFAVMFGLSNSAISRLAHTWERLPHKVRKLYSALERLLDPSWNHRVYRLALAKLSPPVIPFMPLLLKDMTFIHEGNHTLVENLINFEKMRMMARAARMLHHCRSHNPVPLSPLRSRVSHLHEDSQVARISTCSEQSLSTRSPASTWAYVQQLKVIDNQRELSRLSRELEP
How it was run: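 Nucleotide exchange uses 100 nM EPAC1, 250 nM RAP1B-BODIPY-GDP and 50 uM GDP, with compounds in a concentration-titration series. After 5 min at room temperature, fluorescence (480 nm ex/540 nm em) is read every 5 min for 30 min. Data are normalized to control ATA and DMSO.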

[2] = biological target: Rap guanine nucleotide exchange factor 3 (Homo sapiens) (UniProt O95398); assay: Confirmatory qHTS for agonist of cAMP-regulated guanine nucleotide exchange factor 3 (EPAC1) (AID 1645881); also: nearly all actives have a fitted effect of over 75% in size; also: potency is read from the fitted curve at half-maximal effect;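 as to activation: EPAC1 catalysed release of BODIPY-GDP from Rap1B seen as fluorescence loss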
[3] = biological target: Rap guanine nucleotide exchange factor 4 (Homo sapiens) (UniProt Q8WZA2); assay: Confirmatory qHTS for agonist of cAMP-regulated guanine nucleotide exchange factor 4 (EPAC2) (AID 1645884);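 also: nucleotide exchange releases bodipy-GDP from Rap1 and this lowers its fluorescence; nearly all actives have a fitted effect of over 65% in size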; also: potency is read from the fitted curve at half-maximal effect
Chain of Rap guanine nucleotide exchange factor 4 (Homo sapiens) (Q8WZA2 whole entry, looked up): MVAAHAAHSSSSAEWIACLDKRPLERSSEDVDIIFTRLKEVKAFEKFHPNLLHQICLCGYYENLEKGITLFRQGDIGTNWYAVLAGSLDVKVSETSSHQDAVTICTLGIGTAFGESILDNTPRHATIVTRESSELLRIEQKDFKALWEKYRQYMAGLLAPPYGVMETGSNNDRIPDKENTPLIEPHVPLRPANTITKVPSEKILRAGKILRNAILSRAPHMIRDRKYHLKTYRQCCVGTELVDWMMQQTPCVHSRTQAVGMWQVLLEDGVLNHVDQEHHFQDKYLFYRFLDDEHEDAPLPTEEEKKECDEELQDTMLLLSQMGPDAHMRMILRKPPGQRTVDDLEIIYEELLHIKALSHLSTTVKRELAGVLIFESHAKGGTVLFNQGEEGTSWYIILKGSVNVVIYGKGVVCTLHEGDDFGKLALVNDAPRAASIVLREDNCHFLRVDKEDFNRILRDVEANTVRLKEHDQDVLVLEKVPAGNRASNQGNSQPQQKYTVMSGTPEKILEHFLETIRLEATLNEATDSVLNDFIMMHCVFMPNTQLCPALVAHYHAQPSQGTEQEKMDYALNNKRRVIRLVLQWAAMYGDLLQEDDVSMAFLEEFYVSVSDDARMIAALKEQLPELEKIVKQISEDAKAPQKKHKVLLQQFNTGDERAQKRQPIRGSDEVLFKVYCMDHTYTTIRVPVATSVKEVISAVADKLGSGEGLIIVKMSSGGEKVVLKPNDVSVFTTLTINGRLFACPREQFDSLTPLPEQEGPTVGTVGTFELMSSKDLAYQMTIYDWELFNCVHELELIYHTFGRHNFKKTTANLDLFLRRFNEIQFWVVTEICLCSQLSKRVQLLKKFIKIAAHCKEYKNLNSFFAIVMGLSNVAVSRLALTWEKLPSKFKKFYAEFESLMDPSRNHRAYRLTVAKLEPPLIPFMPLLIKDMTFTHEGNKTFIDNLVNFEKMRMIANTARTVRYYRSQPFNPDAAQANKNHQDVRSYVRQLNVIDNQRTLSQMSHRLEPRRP

[4] = biological target: Rap guanine nucleotide exchange factor 3 (Homo sapiens) (UniProt O95398); assay: Counterscreen qHTS for antagonist of cAMP-regulated guanine nucleotide exchange factor 3 (EPAC1) (AID 1645888);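 also: fluorescence loss as bound BODIPY-GDP is released from Rap1B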
How it was run: (§1)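 Rap1B–BODIPY-GDP (250 nM) with 50 uM GDP; compounds pin-transferred to 9.74 nM–152 uM final (activator) or from 7.32 nM upwards (inhibitor). Fluorescence Ex/Em 480/540 nm read at 5 and 30 min, then after adding cAMP or buffer, at room temperature.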

[5] = biological target: Rap guanine nucleotide exchange factor 3 (Homo sapiens) (UniProt O95398); assay: Counterscreen qHTS for agonist of cAMP-regulated guanine nucleotide exchange factor 3 (EPAC1) (AID 1645889); also: nearly all actives have a fitted effect of over 40% in size; also: potency is read from the fitted curve at half-maximal effect
How it was run: as §1

SMILES	Potency [1]	Potency [2]	Potency [3]	Potency [4]	Potency [5]	activation [3]	activity change, negative = inhibition [4]	activation [5]
CCCN(C(=O)COC(=O)COc1c(C)cccc1C)c1c(N)n(Cc2ccccc2)c(=O)[nH]c1=O	inactive	inactive	inactive	inactive	inactive	–	–	–
CCN(CC)CCN(C(=O)c1cc2ccccc2cc1OC)c1nc2ccc(F)cc2s1	inactive	inactive	inactive	inactive	inactive	–	–	–
COc1ccc(N(C(=O)c2snc(C(N)=O)c2N)C(C(=O)NC2CCCC2)c2cccs2)cc1OC (stereo not given)	33.8 µM (active)	inactive	inactive	inactive	inactive	–	–	–
Cc1cc(C)c(S(=O)(=O)c2ccc(F)cc2)c(C)c1	inactive	inactive	–	–	–	0% [at 17.1 µM, percent relative to cAMP agonist control]	-27.6% [at 30.8 µM]	-0.628% [at 30.8 µM]
CC1(C(=O)NS(=O)(=O)c2cccc(Cl)c2)CCN1C(=O)C1(c2ccc(Cl)cc2)CCC1 (stereo not given)	11.2 µM (active)	inactive	–	–	–	6.65% [at 17.1 µM, percent relative to cAMP agonist control]	-18.6% [at 30.8 µM]	5.49% [at 30.8 µM]
N#C/C(=C/c1ccc(N2CCCCC2)o1)C(=O)Nc1ccc(Cl)cc1	inactive	17.8 µM (active)	100 µM (active)	inactive	12.6 µM (active)	–	–	–
O=C(O)CCSc1nnc(COc2cccc3ccccc23)n1-c1cccc(Cl)c1	inactive	inactive	inactive	inactive	inactive	–	–	–
CC(=O)CCc1oc2ccccc2c1-c1ccccc1	inactive	inactive	–	–	–	6.69% [at 17.1 µM, percent relative to cAMP agonist control]	-10.9% [at 30.8 µM]	-0.404% [at 30.8 µM]
COc1ccc(OC)c(NC2c3ccccc3C(=O)N2c2cccnc2)c1 (stereo not given)	inactive	inactive	inactive	inactive	inactive	–	–	–
COc1ccc(-n2nnnc2C(c2ccccc2OC(F)(F)F)N2CCN(C/C=C/c3ccccc3)CC2)cc1 (stereo not given)	inactive	inactive	inactive	inactive	inactive	–	–	–
O=C1c2cccc3c(N4CCCCC4)ccc(c23)C(=O)N1c1cccc(O)c1	inactive	100 µM (active)	112 µM (active)	inactive	50.1 µM (active)	–	–	–
Cc1cc(C(=O)c2ccc3ccccc3c2)c(C)o1	inactive	inactive	inactive	inactive	inactive	–	–	–
Cc1cccc(NC(=O)Cn2c(O)c(N=NC(=O)c3ccccc3O)c3ccccc32)c1	75.7 µM (active)	inactive	inactive	inactive	inactive	–	–	–
C#CCOc1nc(C)cc(C)c1S(=O)(=O)c1ccccc1C	inactive	inactive	–	–	–	-13.7% [at 17.1 µM, percent relative to cAMP agonist control]	-7.83% [at 30.8 µM]	-3.33% [at 30.8 µM]
